Laboratory results reported in PubChem BioAssay AID652053 (Broad Institute, 2013).
Among all 1,300 compounds or so, about 930 (72%) were called active. So high a share suggests a set chosen from earlier hits. Only a sample is shown. Potency and affinity values are given separately. Values without a mark were called inactive.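 How the source made its calls: active means fitted curve reaches 40% activation signal increase at or below the top valid tested concentration in every replicate test; inconclusive means replicate tests disagree in their calls; inactive means all replicate tests inactive, including effects opposite the expected signal rise.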

Test: miR-122 inhibitors in Huh7 reporter cells, dose response, cell-based, Huh7 psiCHECK-miR122, Renilla luciferase, cherry-pick (AID 652053)
Settings: 48 h; series mostly up to 35 µM; activation (miR-122 inhibition): at the top concentration

SMILES | activation (miR-122 inhibition)
C[C@H]1CN([C@@H](C)CO)C(=O)Cc2cc(NC(=O)Nc3cccc4ccccc34)ccc2O[C@@H]1CN(C)C(=O)NC1CCCCC1 | -0.862%
CCC1(c2ccc(F)cc2)NC(=O)N(CC(=O)Nc2ccc(-c3nc4ccc(C)cc4s3)cc2)C1=O (stereo not given) | -7.83%
COC(=O)c1sccc1NC(=S)Nc1ccc(F)cc1 | 3.83%
COc1ccc(CCNC(=O)COC(=O)Cn2cnc3ccccc3c2=O)cc1 | -8.09%
Cc1ccc(Nc2nc(C(=O)NCc3ccco3)cs2)cc1 | -0.096%
O=c1c2c(nc3nc(SCc4ccccc4)[nH]n13)CCC2 | 4.6%
Cc1ccc(CSc2nnc(-c3cccnc3)o2)cc1 | -6.16%
CN(C[C@H]1N[C@@H](CO)[C@H]1c1ccc(-c2cccc(F)c2)cc1)S(C)(=O)=O | -17%
C[C@H]1CN([C@@H](C)CO)C(=O)c2cccc(NS(=O)(=O)c3ccccc3)c2O[C@H]1CN(C)Cc1ccc(C(=O)Nc2ccccc2N)cc1 | 36.4% [at 28.5 µM]
C[C@@H]1CN([C@H](C)CO)C(=O)c2cccc(NS(=O)(=O)c3ccccc3)c2O[C@H]1CN(C)Cc1ccc(C(=O)Nc2ccccc2N)cc1 | -2.83%
CCCCC(O)(CCCC)C(=O)NN(C(=O)OC)c1ccccc1 | -6.47%
COc1ccc(C(=O)N[C@H](C(=O)Nc2nc3ccccc3[nH]2)C(C)C)cc1 | 15.5%
CC(=O)N1[C@H](CNC(=O)C2CC2)[C@H](c2ccc(-c3ccccc3)cc2)[C@@H]1CO | 1.49%
O=C(N/N=C/c1cccc(F)c1)c1csc2c1CCCC2 | -4.34%
CC(C)NC(=O)N1[C@H](CO)[C@@H]2c3ccccc3N(C(=O)c3ccccc3F)C[C@@H]21 | -8.81%
CN1c2ccc(-c3cccc(F)c3)cc2[C@H]2[C@H](CCN2C(=O)C2CC2)[C@H]1CO | 10% [at 30 µM]
CC(C)NC(=O)N1CC[C@@H]2[C@@H](CO)N(C)c3ccc(-c4cccc(F)c4)cc3[C@@H]21 | 15.3% [at 30 µM]
O=C(NC[C@H]1N[C@H](CO)[C@H]1c1ccccc1)c1ccccc1F | 5.44%
C[C@@H]1CN([C@@H](C)CO)C(=O)c2cccc(NC(=O)C3CCOCC3)c2O[C@H]1CN(C)Cc1ccc2c(c1)OCO2 | 6.54%
C[C@@H]1CN([C@H](C)CO)C(=O)c2cccc(NC(=O)C3CCOCC3)c2O[C@@H]1CN(C)Cc1ccc2c(c1)OCO2 | -9.26%
C[C@@H]1CN([C@@H](C)CO)C(=O)c2cccc(NC(=O)C3CCOCC3)c2O[C@@H]1CN(C)Cc1ccc2c(c1)OCO2 | 0.015%
C[C@@H]1CN([C@H](C)CO)C(=O)c2cccc(NC(=O)C3CCOCC3)c2O[C@H]1CN(C)Cc1ccc2c(c1)OCO2 | 4.98%

SMILES | activation (miR-122 inhibition)
Cc1c(C(=O)Nc2ccccn2)oc2ccccc12 | -5.01%
Cc1ccccc1N(C(=O)CCCC(=O)Nc1ccccn1)C(C(=O)NC1CCCC1)c1ccc(O)cc1 (stereo not given) | 27.4%
O=C(NCCCN1CCN(Cc2ccccc2)CC1)c1nnc(Cc2c(F)cccc2Cl)o1 | -15.8%
COC(=O)c1c(NC(C)=O)sc(Cc2ccccc2)c1C | -7.43%
O=C(Nc1ccccn1)c1cccc(S(=O)(=O)N2CCOCC2)c1 | -7.05%
CCC(=O)N1[C@H](CNC(=O)COC)[C@@H](c2ccc(-c3ccccc3)cc2)[C@@H]1CO | -7.61%
Cc1ccc(S(=O)(=O)NCCC(=O)Oc2ccc3ccc(=O)oc3c2)cc1 | -5.43%
Cc1ccc2[nH]c(CNC(=O)C3CCCCC3)cc2c1 | 18.1%
C[C@@H]1CN([C@@H](C)CO)C(=O)Cc2cc(NC(=O)Nc3cccc4ccccc34)ccc2O[C@H]1CN(C)C(=O)NC1CCCCC1 | -1.72%
COc1ccc(/C=N/NC(=O)COc2ccccc2-c2ccccc2)cc1 | 41.9%
Cc1ccc(OCC(=O)Nc2cccc3c2CCCC3)cc1C | -7.15%
CCOc1ccc(N2C(=O)Nc3ccccc3C2(O)C(=O)NCc2ccc3c(c2)OCO3)cc1 (stereo not given) | -15.3%
Cc1cc(Cl)c(S(=O)(=O)N2CCCCCC2)cc1OCC(=O)NC1CCCCC1 | -10.7%
c1ccc(CSc2nnc(-c3cccnc3)o2)cc1 | -14.5%
C=CC(C)n1c(Br)nc2c1c(=O)[nH]c(=O)n2C (stereo not given) | -9.83%
CS(=O)(=O)N(CC(=O)Nc1cccc(F)c1)c1cccc([N+](=O)[O-])c1 | -3.67%
Cc1c(-c2ccccc2)cn2c1-c1ccc(C)n1CC2 | -6.24%
O=C(CN1CCOCC1)Nc1cc(Cl)ccc1Cl | -6.17%
CCn1c(CCNC(=O)c2ccc(OC)cc2)nnc1SCC(=O)Nc1ccccc1F | -10.9%
COc1cc(OC)c(-c2nc3cnccc3n2C)cc1OC | -11.9%
CCOC(=O)c1[nH]c2c(c1C)C(=O)CC(c1ccco1)C2 (stereo not given) | 32.4%
COC(=O)c1[nH]c2c(c1C)C(=O)CC(c1ccccc1)C2 (stereo not given) | 24.6%

SMILES | activation (miR-122 inhibition)
CCC(=O)N1[C@H](CO)[C@H](c2ccccc2)[C@@H]1CN(CC)C(=O)c1cccc(F)c1 | 1.39%
Cc1ccc(NCc2nnc(SCC(=O)Nc3ccccc3)n2CC2CCCO2)c(C)c1 (stereo not given) | 25%
CC1CCN(C(=S)c2ccc(O)cc2)CC1 | -8.51%
CC1CCN(S(=O)(=O)c2ccc(NC(=O)Cc3cccs3)cc2)CC1 | 31.5%
COCC(=O)Nc1ccc2c(c1)[C@@H]1C[C@H](CC(=O)NCc3ccccc3)O[C@H](CO)[C@@H]1O2 | -10.4%
O=C(C[C@@H]1C[C@H]2c3cc(NS(=O)(=O)c4ccc(F)cc4)ccc3O[C@H]2[C@H](CO)O1)NCc1ccc(Oc2ccccc2)cc1 | 25.6%
COc1ccc(NC(=O)Nc2ccc3c(c2)CC(=O)N([C@@H](C)CO)C[C@@H](C)[C@H](CN(C)C(=O)NC(C)C)O3)cc1 | -4.79%
COc1ccc(NC(=O)Nc2ccc3c(c2)CC(=O)N([C@@H](C)CO)C[C@@H](C)[C@@H](CN(C)C(=O)NC(C)C)O3)cc1 | 0.145%
C[C@@H]1CN([C@@H](C)CO)C(=O)c2cc(N(C)C)ccc2O[C@@H]1CN(C)C(=O)Nc1ccc(F)cc1 | 4.49%
CC(=O)c1cccc(OCC(=O)Nc2ccccc2N2CCOCC2)c1 | -6.02%
COCCCn1c(=O)/c(=C\c2ccccc2OC(F)F)s/c1=C(/C#N)C(N)=O | -4.42%
Cc1cc(C)c(C)c(S(=O)(=O)Nc2ccc(OCC(=O)O)cc2)c1C | -10.9%
Cc1cc(O)c(C(C)C)cc1N=Nc1ccccc1C(=O)O | -4.09%
Cc1ccc(C)c(S(=O)(=O)Nc2ccc(O)c3ccccc23)c1 | 20.6%
CC(=O)c1cccc(NC(=O)C(C)N2CCc3ccccc3C2)c1 (stereo not given) | 11%
C=CCn1cc(C(=O)N2CCc3ccccc3C2)c(=O)c2cc(S(=O)(=O)N(CC)CC)ccc21 | 6.72%
Cc1ccc(C(=O)Oc2ccc(C(=S)N3CCOCC3)cc2)cc1 | 5.32%
Cc1ccc(CN2C(=O)C(C)(C)Oc3ccc(C(=O)N4CCCCC4)cc32)cc1 | 13.1%
CCc1ccc(NC(=O)CN2CCc3ccccc3C2)cc1 | -5.28%
CCc1cccc(NC(=O)Cc2cn(C)c3ccccc23)c1 | 8.83%
Cc1noc(C)c1NC(=O)Nc1ccc2c(c1)CC(=O)N([C@@H](C)CO)C[C@H](C)[C@@H](CN(C)Cc1ccc(Cl)c(Cl)c1)O2 | 10.7%
